Experimental data: PubChem BioAssay (NCATS)
Inconclusive results are not listed. Active and inactive are the calls of the source. Unless noted, calls follow the shape of the dose curve; as a rule, active = well fitted curve in the direction sought with a large enough effect; inconclusive = small, poorly fitted or top-dose-only effect, or another doubt; inactive = no such curve, though single readings can be large; an effect the other way counts as inactive or inconclusive.

Tests used:
[1] = AP1 Signaling Pathway (AID 357; active = well fitted curve in either direction with a large enough effect, not every such curve was filed as active;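 also: ME-180 reporter cells stimulated with EGF at its EC50 level; % is scaled to controls: 0 for no effect and ±100 for the full control effect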); conditions: ME-180 AP-1-bla reporter, EGF-induced, beta-lactamase ratio, 5 h; at 17.2 µM (top of the series) unless noted
Procedure, shortened: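 A ratiometric CCF4 readout (405 nm excitation; 460 and 530 nm emission) quantified AP-1-driven beta-lactamase in ME-180 cells after 5 h with compound and EC50 EGF; AC50 values were derived for activators and inhibitors.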

[2] = NFAT Signaling Pathway (AID 444; active = well fitted curve in either direction with a large enough effect, not every such curve was filed as active;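 also: carbachol stimulus at about its EC50 of 1 µM final; % is scaled to controls: 0 for no effect and ±100 for the full control effect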); conditions: Jurkat NFAT-bla M1, carbachol, beta-lactamase ratio, 5 h; at 17.2 µM (top of the series) unless noted
Procedure, shortened: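 Jurkat cells carrying an NFAT-driven β-lactamase reporter and co-transfected muscarinic M1 receptor were treated with compound plus carbachol (1 uM final, an EC50 level) for 5 h at 37 °C. CCF4 loading followed for 1 h at RT; 460/530 nm ratio gave %activity.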

[3] = Stat Signaling Pathway (AID 446; active = well fitted curve in either direction with a large enough effect, not every such curve was filed as active;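 also: ME-180 cervical cancer cells given 40 pM IL-6 alongside compound; SIE-controlled beta-lactamase reporter measured as 460/530 nm FRET emission ratio; % is scaled to controls: 0 for no effect and ±100 for the full control effect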); conditions: ME-180 (cervical carcinoma) SIE beta-lactamase reporter, IL-6 stimulated, 5 h; at 17.2 µM (top of the series) unless noted
Procedure, shortened: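 Compound effects on IL-6-induced STAT reporter activity were measured in ME-180 cells. After overnight culture, cells were co-treated with 40 pM IL-6 for 5 hrs before beta-lactamase substrate loading at room temperature.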

[4] = molecular target: Glucocorticoid receptor (Homo sapiens) (UniProt P04150); experiment: GR-GFP Redistribution (AID 450;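 active = compounds whose dose series gives a full or clear partial fitted curve of increased nuclear translocation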; also: potency is read from the fitted curve at half-maximal effect)
[5] = molecular target: Glucocorticoid receptor (Homo sapiens) (UniProt P04150); experiment: GR-EFC Redistribution (AID 451; calls by dose curve; also: potency is read from the fitted curve at half-maximal effect); conditions: CHO-K1 GR-EFC translocation, beta-gal luminescence, 2 h
Procedure, shortened: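 CHO-K1 cells stably expressing nuclear-localized β-gal enzyme acceptor and GR fused C-terminally to the enzyme donor fragment; ligand-driven nuclear translocation restores β-gal by complementation. Compounds titrated up to 46 uM final, 2 h at 37 °C; luminescence read.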

[6] = molecular target: Mitogen-activated protein kinase 10 (Mus musculus) (UniProt Q61831); experiment: JNK3 AlphaScreen Assay (AID 530; active = well fitted curve in either direction with a large enough effect, not every such curve was filed as active;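 also: kinase came from lysate of stimulated human HepG2 cells; signal reports phosphorylation of biotinylated GST-cJun 1-79 at Ser73 with 10 µM ATP; % is scaled to controls: 0 for no effect and ±100 for the full control effect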)
Procedure, shortened: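 Phosphorylation of biotinylated GST-cJun(1-79) at Ser73 is measured by AlphaScreen proximity luminescence. Enzyme is JNK3 in HepG2 lysates activated with interleukin-1beta and tumor necrosis factor alpha; ATP is 10 uM final.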

[7] = molecular target: 3',5'-cyclic-AMP phosphodiesterase 4B (Homo sapiens) (UniProt Q07343); experiment: qHTS Assay for Inhibitors of PDE-IV (AID 607; active = well fitted activation curve with a large enough effect in the main read-out, with a control signal flat, not every such curve was filed as active; also: % of control where 0% means no effect)
Procedure, shortened: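 ACTOne HEK293 cells carry a modified cAMP-gated CNG channel and express endogenous PDE4; plated 1000 cells/well, compounds up to 22.9 uM final. Membrane-potential dye fluorescence (ex 535/em 590) was read; parental cells received 10 uM forskolin + 100 uM RO 20-1724.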

[8] = molecular target: Guanine nucleotide-binding protein G(i) subunit alpha-1 (Homo sapiens) (UniProt P63096); experiment: qHTS Assay for Inhibitors of RGS12 GoLoco Motif Activity (Green Fluorophore) (AID 879);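 also: 0% = labeled peptide with Gαi1 and full inhibition = labeled peptide alone without protein; negative values mean loss of peptide binding seen as reduced polarization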
Procedure, shortened: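 A drop in FITC polarization marked displacement of the FITC-tagged RGS12 GoLoco peptide (10 nM) from Gαi1 (50 nM). Compounds were incubated 10 min at room temperature in Tris pH 7.5 buffer containing 150 mM NaCl, 0.1 mM GDP and 0.05% NP40; unlabeled peptide titration served as control.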

[9] = molecular target: Cytochrome P450 3A4 (Homo sapiens) (UniProt P08684); experiment: qHTS Assay for Activators of Cytochrome P450 3A4 (AID 885); also: nearly all actives have a fitted effect of over 65% in size
Procedure, shortened: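 CYP3A4 activity: Luciferin-PPXE O-dealkylation, 25uM substrate, 200mM KPO4, RT throughout. Read-out is luciferase luminescence; higher values reflect activation.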

[10] = qHTS Assay for Identification of Small Molecule Antagonists for NFkB Signaling Pathway (AID 895; active = well fitted inhibition curve with a large enough effect in the signal ratio, with a control signal flat, not every such curve was filed as active; the % refers to the signal ratio; also: potency is read from the fitted curve at half-maximal effect)
Procedure, shortened: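 NFkB-bla ME-180 cervical carcinoma cells with beta-lactamase reporter under NFkB response element; compounds added, then TNF alpha at 10 pM final (EC50), 5 h at 37 C. LiveBLAzer substrate 2 h, room temperature; emission 460/530 nm at 405 nm excitation.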

[11] = qHTS Assay for Identification of Small Molecule Agonists for Thrombopoietin (TPO) Signaling Pathway (AID 917); also: % is scaled to controls: 0 for no effect and ±100 for the full control effect
Procedure, shortened: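 Cell-based luciferase reporter screen. Mouse Ba/F3 line stably expressing human TPO receptor; IL-3 removed overnight before plating. Co-treatment with compound and EC50 TPO (26 pM), 24 hrs at 37 C, then luminescence.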

[12] = molecular target: Pyruvate kinase (Leishmania mexicana) (UniProt Q27686); experiment: qHTS Validation Assay for Inhibitors of Leishmania Mexicana Pyruvate Kinase (AID 945);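 also: 0% = DMSO only neutral control wells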
Procedure, shortened: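 Purified LmPYK (E451W mutant, 0.2 nM) was incubated 1 h at room temperature with 0.5 mM PEP and 0.1 mM ADP in 50 mM imidazole pH 7.2, 50 mM KCl, 7 mM MgCl2; ATP formed was read by PKLight luminescence, normalized to DMSO wells.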

[13] = molecular target: Pyruvate kinase PKM (Homo sapiens) (UniProt P14618); experiment: qHTS Assay for Activators of Human Muscle Pyruvate Kinase (AID 954; active = well fitted curve in the direction sought with a large enough effect, not every such curve was filed as active;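 also: 0% = uninhibited enzyme and -100% = no enzyme or full thiadiazolimine inhibition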)
Procedure, shortened: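 A coupled luminescent readout tracked ATP made from ADP by purified PKM2. Final conditions included 0.1 nM enzyme, PEP and ADP at 0.5 and 0.1 mM, pH 7.2 imidazole buffer with BSA, and a one-hour room-temperature reaction.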

[14] = molecular target: Alpha-galactosidase A (Homo sapiens) (UniProt P06280); experiment: Counterscreen for Glucocerebrosidase Inhibitors: qHTS Assay for Human alpha-Galactosidase at pH 4.5 (AID 992); also: 0% is about no effect
Procedure, shortened: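 Citrate buffer pH 4.5, Tween-20 0.005%. Enzyme 2 nM, substrate 80 uM, 20 min RT. Stop pH 10. Fluorescence Ex 365/Em 440. AC50 by Hill fit.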

[15] = molecular target: alpha-glucosidase (Oryza sativa, rice) (UniProt Q653V4); experiment: Counterscreen for Glucocerebrosidase Inhibitors: qHTS Assay for Rice alpha-Glucosidase at pH 5.0 (AID 997);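 also: 0% = full activity with enzyme and -100% = basal without enzyme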
Procedure, shortened: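 Endpoint fluorogenic assay at pH 5.0: compounds (0.7 nM to 77 uM) titrated against 4 nM rice enzyme and 400 uM 4-MU-alpha-glucoside for 20 min at room temperature; NaOH/glycine stop, read ex 365/em 440 nm, Hill-fitted AC50.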

[16] = molecular target: Muscarinic acetylcholine receptor M1 (Rattus norvegicus) (UniProt P08482); experiment: qHTS Assay for Antagonists of Acetylcholine Muscarinic M1 Receptor: Measurement of IP-One Response (AID 944); also: nearly all actives have a fitted effect of over 75% in size
Procedure, shortened: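 Antagonist mode with rat M1 receptor transfected into CHO cells. Compound is added first for 10 min, carbachol at its EC80 follows for 30 min, and lysis reagents then allow TR-FRET detection of accumulated IP1.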

[17] = molecular target: Muscarinic acetylcholine receptor M1 (Rattus norvegicus) (UniProt P08482); experiment: qHTS Assay for Antagonists of Acetylcholine Muscarinic M1 Receptor: Kinetic Measurement of Intracellular Calcium Response (AID 943);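 also: Fluo-4 calcium signal as peak divided by basal fluorescence over 4 min; nearly all actives have a fitted effect of over 75% in size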
Procedure, shortened: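 Antagonism is measured as inhibition of the carbachol-evoked calcium rise in CHO cells transfected with rat M1. Cells are dye-loaded, exposed to compound for 10 min, then stimulated with 100 nM carbachol (EC80).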

Sequence of Pyruvate kinase (Leishmania mexicana) (Q27686 2-499 E452W): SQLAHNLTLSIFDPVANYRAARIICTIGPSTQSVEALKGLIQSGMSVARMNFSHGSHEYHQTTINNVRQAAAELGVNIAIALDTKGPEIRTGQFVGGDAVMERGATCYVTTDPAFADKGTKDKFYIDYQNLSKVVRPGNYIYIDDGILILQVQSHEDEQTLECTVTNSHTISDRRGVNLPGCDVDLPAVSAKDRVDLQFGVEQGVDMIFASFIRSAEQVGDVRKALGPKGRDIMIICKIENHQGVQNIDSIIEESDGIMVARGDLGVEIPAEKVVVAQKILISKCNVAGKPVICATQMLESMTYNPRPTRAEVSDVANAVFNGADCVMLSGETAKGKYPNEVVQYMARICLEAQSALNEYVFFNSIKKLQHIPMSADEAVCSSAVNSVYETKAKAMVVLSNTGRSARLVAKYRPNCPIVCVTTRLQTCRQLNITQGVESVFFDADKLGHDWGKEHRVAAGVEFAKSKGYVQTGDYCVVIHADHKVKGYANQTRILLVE
Sequence of Pyruvate kinase PKM (Homo sapiens) (P14618 whole entry, looked up): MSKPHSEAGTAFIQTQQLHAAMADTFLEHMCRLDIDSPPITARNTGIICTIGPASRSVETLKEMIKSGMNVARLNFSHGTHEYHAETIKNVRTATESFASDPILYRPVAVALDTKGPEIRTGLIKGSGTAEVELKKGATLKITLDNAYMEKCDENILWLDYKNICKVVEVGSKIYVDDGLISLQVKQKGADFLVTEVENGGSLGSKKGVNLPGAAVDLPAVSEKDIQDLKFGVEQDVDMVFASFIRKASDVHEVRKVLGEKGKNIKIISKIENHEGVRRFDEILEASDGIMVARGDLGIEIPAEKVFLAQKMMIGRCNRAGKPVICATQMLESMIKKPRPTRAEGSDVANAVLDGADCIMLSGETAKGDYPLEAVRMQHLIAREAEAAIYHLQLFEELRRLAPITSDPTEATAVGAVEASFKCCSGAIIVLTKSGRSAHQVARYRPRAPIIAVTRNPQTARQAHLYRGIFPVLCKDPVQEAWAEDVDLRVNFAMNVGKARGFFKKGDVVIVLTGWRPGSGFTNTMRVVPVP
Sequence of 3',5'-cyclic-AMP phosphodiesterase 4B (Homo sapiens) (Q07343 whole entry, looked up): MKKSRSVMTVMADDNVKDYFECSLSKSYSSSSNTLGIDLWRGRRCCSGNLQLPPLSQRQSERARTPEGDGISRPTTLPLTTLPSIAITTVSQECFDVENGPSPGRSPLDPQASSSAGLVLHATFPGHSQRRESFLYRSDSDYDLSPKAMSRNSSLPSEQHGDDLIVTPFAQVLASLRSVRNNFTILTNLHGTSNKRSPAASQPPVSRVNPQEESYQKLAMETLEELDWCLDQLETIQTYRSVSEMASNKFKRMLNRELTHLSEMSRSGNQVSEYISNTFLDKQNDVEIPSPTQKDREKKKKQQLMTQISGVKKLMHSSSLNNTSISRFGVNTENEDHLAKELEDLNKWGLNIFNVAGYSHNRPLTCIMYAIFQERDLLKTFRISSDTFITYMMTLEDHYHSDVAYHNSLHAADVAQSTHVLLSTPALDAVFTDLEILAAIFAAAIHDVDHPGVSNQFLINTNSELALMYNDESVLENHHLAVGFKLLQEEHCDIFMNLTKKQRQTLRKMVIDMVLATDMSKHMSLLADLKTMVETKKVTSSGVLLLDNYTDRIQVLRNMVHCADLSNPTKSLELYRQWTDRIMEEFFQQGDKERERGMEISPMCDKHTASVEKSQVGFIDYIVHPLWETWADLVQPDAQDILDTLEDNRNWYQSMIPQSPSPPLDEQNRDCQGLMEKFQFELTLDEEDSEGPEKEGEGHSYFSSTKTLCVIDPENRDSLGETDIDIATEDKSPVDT
Sequence of Glucocorticoid receptor (Homo sapiens) (P04150 whole entry, looked up, the tested form may be a part): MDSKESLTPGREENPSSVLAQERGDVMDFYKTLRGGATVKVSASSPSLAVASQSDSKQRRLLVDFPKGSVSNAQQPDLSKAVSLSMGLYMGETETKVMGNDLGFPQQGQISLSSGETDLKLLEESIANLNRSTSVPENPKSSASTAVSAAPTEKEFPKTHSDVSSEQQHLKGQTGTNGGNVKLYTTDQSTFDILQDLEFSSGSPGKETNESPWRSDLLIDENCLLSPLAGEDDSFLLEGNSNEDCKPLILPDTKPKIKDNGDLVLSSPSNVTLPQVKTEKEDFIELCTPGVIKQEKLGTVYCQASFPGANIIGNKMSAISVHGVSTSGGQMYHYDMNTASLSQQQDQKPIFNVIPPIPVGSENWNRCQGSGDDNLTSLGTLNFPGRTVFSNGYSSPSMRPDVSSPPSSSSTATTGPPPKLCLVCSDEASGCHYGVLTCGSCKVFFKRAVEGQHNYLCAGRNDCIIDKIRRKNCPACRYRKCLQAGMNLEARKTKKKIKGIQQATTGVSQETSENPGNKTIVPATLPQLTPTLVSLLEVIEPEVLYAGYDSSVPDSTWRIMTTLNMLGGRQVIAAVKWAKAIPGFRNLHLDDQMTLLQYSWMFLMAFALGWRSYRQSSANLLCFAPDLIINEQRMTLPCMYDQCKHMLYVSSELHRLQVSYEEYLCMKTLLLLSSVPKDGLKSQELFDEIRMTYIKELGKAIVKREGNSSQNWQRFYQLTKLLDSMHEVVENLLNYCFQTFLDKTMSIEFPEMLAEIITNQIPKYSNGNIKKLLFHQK
Sequence of Guanine nucleotide-binding protein G(i) subunit alpha-1 (Homo sapiens) (P63096 whole entry, looked up): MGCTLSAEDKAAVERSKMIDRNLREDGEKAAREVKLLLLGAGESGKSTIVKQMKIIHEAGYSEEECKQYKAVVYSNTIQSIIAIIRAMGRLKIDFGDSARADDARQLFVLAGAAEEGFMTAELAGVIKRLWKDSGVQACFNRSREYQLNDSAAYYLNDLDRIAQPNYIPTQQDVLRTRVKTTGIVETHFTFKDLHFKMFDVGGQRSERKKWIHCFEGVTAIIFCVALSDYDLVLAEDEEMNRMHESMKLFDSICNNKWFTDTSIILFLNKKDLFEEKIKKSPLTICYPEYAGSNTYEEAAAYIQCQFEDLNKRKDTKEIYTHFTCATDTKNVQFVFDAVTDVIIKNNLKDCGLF
Sequence of Alpha-galactosidase A (Homo sapiens) (P06280 whole entry, looked up): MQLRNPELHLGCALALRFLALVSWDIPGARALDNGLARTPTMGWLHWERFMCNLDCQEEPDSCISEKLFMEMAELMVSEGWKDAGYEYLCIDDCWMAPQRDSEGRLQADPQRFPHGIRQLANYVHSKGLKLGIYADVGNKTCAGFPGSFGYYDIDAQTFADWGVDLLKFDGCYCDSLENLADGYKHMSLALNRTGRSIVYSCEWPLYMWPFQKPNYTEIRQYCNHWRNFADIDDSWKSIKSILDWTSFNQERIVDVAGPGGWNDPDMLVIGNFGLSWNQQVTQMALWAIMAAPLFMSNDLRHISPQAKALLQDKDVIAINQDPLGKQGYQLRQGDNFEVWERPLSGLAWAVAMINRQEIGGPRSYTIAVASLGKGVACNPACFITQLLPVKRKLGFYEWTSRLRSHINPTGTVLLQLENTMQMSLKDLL
Sequence of Muscarinic acetylcholine receptor M1 (Rattus norvegicus) (P08482 whole entry, looked up): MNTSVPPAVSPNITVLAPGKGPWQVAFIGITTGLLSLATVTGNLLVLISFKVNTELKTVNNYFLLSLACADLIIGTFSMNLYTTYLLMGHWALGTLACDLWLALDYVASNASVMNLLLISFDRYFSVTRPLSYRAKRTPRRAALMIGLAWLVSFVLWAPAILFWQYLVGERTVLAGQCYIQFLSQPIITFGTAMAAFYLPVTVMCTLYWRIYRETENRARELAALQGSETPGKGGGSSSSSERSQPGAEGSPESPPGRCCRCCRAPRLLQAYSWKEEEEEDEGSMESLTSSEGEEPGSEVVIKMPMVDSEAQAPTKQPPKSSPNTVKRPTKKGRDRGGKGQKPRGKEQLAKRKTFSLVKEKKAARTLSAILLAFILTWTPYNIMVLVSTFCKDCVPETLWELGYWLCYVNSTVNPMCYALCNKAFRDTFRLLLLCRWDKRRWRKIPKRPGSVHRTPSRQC
Sequence of Cytochrome P450 3A4 (Homo sapiens) (P08684 whole entry, looked up): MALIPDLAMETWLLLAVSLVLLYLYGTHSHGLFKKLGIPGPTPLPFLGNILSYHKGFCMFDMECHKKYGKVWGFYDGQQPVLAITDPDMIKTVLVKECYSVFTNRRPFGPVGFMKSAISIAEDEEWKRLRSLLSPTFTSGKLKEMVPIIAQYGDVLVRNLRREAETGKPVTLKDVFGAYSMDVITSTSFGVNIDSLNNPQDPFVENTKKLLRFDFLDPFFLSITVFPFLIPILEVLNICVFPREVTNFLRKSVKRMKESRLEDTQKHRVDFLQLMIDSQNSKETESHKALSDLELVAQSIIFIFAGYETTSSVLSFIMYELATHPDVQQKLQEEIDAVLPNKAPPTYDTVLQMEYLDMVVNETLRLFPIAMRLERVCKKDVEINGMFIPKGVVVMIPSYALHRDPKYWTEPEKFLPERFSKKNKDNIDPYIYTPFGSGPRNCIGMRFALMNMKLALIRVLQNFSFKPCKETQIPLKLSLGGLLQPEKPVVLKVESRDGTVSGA

O=C1c2c(O)cc(O)cc2O[C@@H](c2ccc(O)c(O)c2)[C@H]1O
active: Potency [10] 1.58 µM
inactive: activity change, negative = inhibition [1] -14.3% [at 38 µM] | activity change, negative = inhibition [2] 13.3% [at 38 µM] | activity, negative = inhibition [3] -8.15% [at 38 µM] | Potency [4] > 46 µM | Potency [5] > 46 µM | Potency [6] | Potency [7] | outcome [8] | Potency [9] | Potency [11] | Potency [12] | outcome [13] | outcome [14] | outcome [15]

Cn1c(=O)c2c(nc(/C=C\c3cccc(Cl)c3)n2C)n(C)c1=O
inactive: activity change, negative = inhibition [1] 7.2% [at 38 µM] | activity change, negative = inhibition [2] -6.69% [at 38 µM] | activity, negative = inhibition [3] -14.4% [at 38 µM] | Potency [4] > 46 µM | Potency [5] > 46 µM | Potency [6] | Potency [7] | outcome [8] | Potency [11] | Potency [16] | Potency [12] | outcome [13] | outcome [14] | outcome [15]

COc1cc(C(=O)NCC(=O)n2nc(C)cc2C)cc(OC)c1OC
inactive: activity change, negative = inhibition [1] 0.479% | activity change, negative = inhibition [2] -4.87% | activity, negative = inhibition [3] 0.715% | Potency [4] > 20.6 µM

CC(C)(C(=O)O)c1ccc([C@@H](O)CCCN2CCC(C(O)(c3ccccc3)c3ccccc3)CC2)cc1
inactive: activity change, negative = inhibition [1] 8.57% [at 38 µM] | activity change, negative = inhibition [2] 8.69% [at 38 µM] | activity, negative = inhibition [3] 11.8% [at 38 µM] | Potency [4] > 46 µM | Potency [5] > 46 µM | Potency [6] | outcome [8] | Potency [11] | Potency [12] | outcome [13] | outcome [14] | outcome [15]

O=C(O)C[C@@H]1CCCc2ccccc2[C@H]1O
inactive: activity change, negative = inhibition [1] 1.66% [at 38 µM] | activity change, negative = inhibition [2] 2.27% [at 38 µM] | activity, negative = inhibition [3] -11.9% [at 38 µM] | Potency [4] > 46 µM | Potency [5] > 46 µM | Potency [6] | Potency [7] | outcome [8] | Potency [11] | Potency [17] | Potency [16] | Potency [12] | outcome [13] | outcome [14] | outcome [15]
